uPA generation: blocks generation of uPA at the cell surface. cell surface uPA generation assay, qHTS. Potency, µM (highest dose often 38.3 µM), actives largely listed as inhibitors. actives 0.31% (n = 330,000); active = well fitted inhibition curve with a large enough effect; inconclusive = small, poorly fitted or top-dose-only effect; inactive = no such curve, though single readings can be large or run the other way; tested in mouse RAW 264.7 cells; also: nearly all actives have a fitted effect of over 55% in size
TDP43 rescue: inhibitors of TDP-43 toxicity in yeast; Potency, µM (top dose mostly 46.1 µM), actives largely listed as activators; actives 1.8% (n = 410,000); TDP-43 expressing yeast growth rescue, BacTiter-Glo, 24 h; also: nearly all actives have a fitted effect of over 50% in size
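Cell-based yeast growth screen: TDP-43 expression induced in galactose, inoculum OD600=0.02 after raffinose pregrowth to mid-log. Read-out BacTiter-Glo luminescence at 24 hr, 30 deg C; inhibition of toxicity seen as signal increase.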
FUS yeast rescue: suppressors of FUS proteinopathy in yeast | S. cerevisiae FUS-expressing, growth rescue, OD600, 24 h | Potency, µM (series often up to 76.6 µM), actives largely listed as activators | actives 0.24% (n = 390,000); also: nearly all actives have a fitted effect of over 55% in size
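Steps: raffinose overnight preculture; dilution to OD 0.005 in 2% galactose minimal medium; compound addition (concentration series); 24hr at 30C, 99% humidity; absorbance read at 600 nm.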
aSyn yeast inh: rescues yeast growth from alpha-synuclein toxicity; Yeast expressing alpha-synuclein, growth rescue, BacTiter-Glo, 24 h; Potency, µM (doses to about 46.1 µM), hits mostly activators; actives 0.14% (n = 370,000); also: nearly all actives have a fitted effect of over 65% in size
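Readout is rescue of growth in alpha-synuclein-expressing yeast, so inhibitors of toxicity appear as activators. Growth after 24 hr at 30 deg C in galactose medium is quantified by luminescence.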
Abeta yeast res: A-beta toxicity reversal in yeast; yeast expressing A-beta42, growth rescue, OD600, 48 h; response scale: 0% DMSO, 100% iron-clioquinol control; Potency, µM (titrated, usually from 46.1 µM), actives largely listed as activators; actives 0.063% (n = 410,000); AID 1347071; also: nearly all actives have a fitted effect of over 55% in size
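Growth rescue measured by 600 nm absorbance after 48 h yeast culture at 30 C with compound. Values normalized between DMSO and an equimolar ferric chloride plus clioquinol control.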
Chronic BCR inh: inhibitors of chronic active B-cell receptor signaling. ABC-DLBCL IkBa-CBG/CBR reporter, luminescence ratio, 4 h. Potency, µM (titrated, usually from 46.1 µM), hits mostly inhibitors. actives 0.05% (n = 340,000); active = well fitted inhibition curve with a large enough effect in the signal ratio, with a control signal flat, not every such curve was filed as active; inconclusive = small, poorly fitted or top-dose-only effect, or effect the other way, or a change in a side signal; the % refers to the signal ratio
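Compounds up to 46 uM were incubated four hours with TMD8 cells whose green CBG68 luciferase is fused to IkappaBalpha; red CBR luminescence normalised the signal, and concentration-effect curves were fitted to fusion, red and ratio data.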
Each line names hits and unclear results; the compound was inactive in the other large screens; ! = repeats disagree. Compounds with a hit are over-represented: about 2.3% of the library has one in this group of screens. Unless noted, calls follow the shape of the dose curve; as a rule, active = well fitted curve in the direction sought with a large enough effect; inconclusive = small, poorly fitted or top-dose-only effect, or another doubt; inactive = no such curve, though single readings can be large; an effect the other way counts as inactive or inconclusive.

Cc1cccc(Nc2nc(-c3ccc(O)c(O)c3)cs2)n1	Chronic BCR inh inconclusive
O=C(Nc1ccccc1OC(=O)c1ccccc1)c1ccccc1	uPA generation 11.2µM, TDP43 rescue inconclusive (no result: Chronic BCR inh)
Cc1cccc(C2NC(=O)c3ccccc3O2)c1 (stereo unspecified)	TDP43 rescue 14µM
CCCCn1c(N)c(N(CC)C(=O)c2ccc3c(c2)S(=O)(=O)c2ccccc2C3=O)c(=O)[nH]c1=O	none
O=C(NCc1cccc(Cl)c1)c1ccc(-c2ccc(F)c(F)c2)c2ccoc12	none (no result: uPA generation, Chronic BCR inh)
CCOC(=O)C1CCN(S(=O)(=O)c2ccc(Br)c(OCC)c2)CC1	FUS yeast rescue 5.6µM
N#Cc1cc(Oc2cccnc2)c(Oc2cccnc2)cc1C#N	none
O=C(CSc1ncn(-c2ccccc2)n1)Nc1nncs1	none
CCCOc1cccc(C(=O)Nc2cc(-c3nc4ccccc4[nH]3)ccc2C)c1	FUS yeast rescue inconclusive (no result: uPA generation, aSyn yeast inh, Chronic BCR inh)
OC(c1ccc(F)c(F)c1)c1nc(-c2cnc3ccccc3c2)cs1 (stereo unspecified)	TDP43 rescue 22.4µM (no result: uPA generation, Chronic BCR inh)
N#CNC(N)=Nc1cccc(Cl)c1	none
Cc1cc(NC(=O)c2cc(-c3ccncc3)nc3ccccc23)ccc1Br	TDP43 rescue 18µM, Chronic BCR inh inconclusive (no result: FUS yeast rescue)
CC[N+](CC)(CC)CCOc1cccc(OCC[N+](CC)(CC)CC)c1OCC[N+](CC)(CC)CC	none
CN(C)c1ccc(C(=O)Nc2cccc(-c3nc4cccnc4s3)c2)cc1	none (no result: uPA generation, aSyn yeast inh, Chronic BCR inh)
Nn1c(SCc2c(Cl)cccc2Cl)nnc1-c1n[nH]c2c1CCC2	none (no result: uPA generation, TDP43 rescue, aSyn yeast inh, Abeta yeast res, Chronic BCR inh)
CCOc1ccc(S(=O)(=O)Nc2ccc(C(=O)NCC3CCCO3)cc2)cc1 (stereo unspecified)	none
Cc1ccc(SCCNC(=O)c2ccc(C)c(S(=O)(=O)Nc3cccc(C)c3)c2)cc1	FUS yeast rescue 31.6µM, Chronic BCR inh inconclusive
CCNC(=S)NN=C1c2ccccc2-c2ccccc21	TDP43 rescue 13µM, Chronic BCR inh inconclusive
C=CCNC(=O)c1ccc2nccnc2c1	none
COc1ccc(S(=O)(=O)NCC(c2cccs2)S(=O)(=O)c2ccccc2)cc1OC (stereo unspecified)	TDP43 rescue 3.2µM (no result: uPA generation, aSyn yeast inh)
COc1ccc(NC(=O)CSc2nc(C)cc(C)c2C(=O)Nc2ccccc2OC)cc1	none (no result: uPA generation, aSyn yeast inh, Chronic BCR inh)
CCN(CC)S(=O)(=O)c1ccc(C(=O)OCn2nnc3ccccc3c2=O)cc1	aSyn yeast inh 3.2µM
COc1ccc(NC2CCCN(C(=O)c3csc(C)n3)C2)cc1 (stereo unspecified)	none (no result: FUS yeast rescue)
CCOC(=O)CSc1nc2sc(C)c(C)c2c(=O)[nH]1	none
O=C(Nc1ccccc1)c1ccc(-c2ccc(Br)cc2)o1	TDP43 rescue 12.6µM, Chronic BCR inh inconclusive
COc1ccc(-n2cc(C(=O)c3cc(Cl)ccc3O)cc(C#N)c2=O)cc1	TDP43 rescue inconclusive, Chronic BCR inh inconclusive
COC(=O)c1ccccc1NC(=O)C1CC(=O)N(c2ccc(C)cc2)C1 (stereo unspecified)	none
COc1cccc(/C=N/c2oc(-c3ccccc3)cc2C#N)c1O	TDP43 rescue 13µM, Chronic BCR inh inconclusive
CCN1CCN(C(=O)CSc2nc(N)cc(N)n2)CC1	none
CCC(=O)N1c2ccc(S(=O)(=O)N3CCN(c4cc(C)ccc4C)CC3)cc2CC1C (stereo unspecified)	none
c1ccc(-c2ccnc3nc(N4CCN(c5ccccc5)CC4)nn23)cc1	TDP43 rescue 12.6µM
C[C@@H]1CCCCO[C@@H](CN(C)Cc2ccc(Cl)c(Cl)c2)[C@@H](C)CN([C@H](C)CO)C(=O)c2cc(NC(=O)Nc3ccccc3)ccc2O1	FUS yeast rescue 28µM (no result: uPA generation, Chronic BCR inh)
CC(C)CC(=O)NC(=S)Nc1cccc(NC(=O)c2ccccc2)c1	none
c1ccc2oc(-c3csc(NCC4CCCO4)n3)cc2c1 (stereo unspecified)	TDP43 rescue 11.2µM, Chronic BCR inh inconclusive
COc1cc(OC)c(NC(=O)C(C)n2nc(-c3ccc(C)c(C)c3)ccc2=O)cc1Cl (stereo unspecified)	TDP43 rescue 12.6µM, FUS yeast rescue inconclusive (no result: uPA generation, aSyn yeast inh, Chronic BCR inh)
CC(=O)c1cccc(NC(=O)c2ccc3c(c2)OCO3)c1	TDP43 rescue 13µM, Chronic BCR inh inconclusive
O=C(c1cc2c(s1)-c1ccccc1OC2)N1CCc2ccccc2C1	Chronic BCR inh inconclusive
CC(SCc1ccccc1)C(=O)Nc1ccccc1-c1ccccc1 (stereo unspecified)	FUS yeast rescue 17.8µM
COc1ccc(NC(=O)c2cc(-c3ccccc3O)no2)cc1	none (no result: uPA generation, aSyn yeast inh, Chronic BCR inh)
Cc1onc(C(=O)Nc2cccc(C(F)(F)F)c2)c1[N+](=O)[O-]	uPA generation inconclusive, TDP43 rescue 13µM
COc1ccc(CCNc2ccc(C(=O)O)cc2[N+](=O)[O-])cc1OC	none
COc1ccccc1CNC(=O)CN(CCc1ccccc1)S(C)(=O)=O	Chronic BCR inh inconclusive
COc1ccc(N(C(=O)c2ccncc2)S(=O)(=O)c2ccc(Cl)cc2)cc1	TDP43 rescue 0.891µM, aSyn yeast inh 10µM, Chronic BCR inh inconclusive
O=C(Nc1ccc(S(=O)(=O)N2CCOCC2)cc1)c1cccs1	none
Cc1ccc2c(c1)[C@@H](O)C[C@@H](C)N2N=O	none
CC(C)(C)NC(=S)Nc1ccc(Br)cc1	TDP43 rescue 16µM, Chronic BCR inh inconclusive
O=C(c1ccco1)N1CCN(c2nc3ccc(Cl)cc3s2)CC1	TDP43 rescue 11.2µM (no result: uPA generation, aSyn yeast inh)
Cc1cccc(/C=N/Nc2nncc3ccccc23)c1	Chronic BCR inh inconclusive
